Hits are enriched below; roughly 2.4% of the tested compounds scored in any of these assays.
ANO1 activ: TMEM16A chloride channel activators or potentiators, primary screen, cell-based, HTS; B-score at 10 µM; 340,000 tested, 0.3% active; AID 623877, 2012; HEK293 TMEM16A/YFP-H148Q/I152L, iodide quench fluorescence; active compounds read low;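 active means fluorescence-ratio B-score plate-corrected deviation score at least 3 library SD below zero, with starting fluorescence score within 5 deviations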;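 further: channel opened by trigger with iodide after compound preincubation; score built on the fluorescence ratio of max minus min over baseline; more negative score means more quench and so TMEM16A activation or potentiation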
Target sequence (Q8BHY3 whole entry, looked up): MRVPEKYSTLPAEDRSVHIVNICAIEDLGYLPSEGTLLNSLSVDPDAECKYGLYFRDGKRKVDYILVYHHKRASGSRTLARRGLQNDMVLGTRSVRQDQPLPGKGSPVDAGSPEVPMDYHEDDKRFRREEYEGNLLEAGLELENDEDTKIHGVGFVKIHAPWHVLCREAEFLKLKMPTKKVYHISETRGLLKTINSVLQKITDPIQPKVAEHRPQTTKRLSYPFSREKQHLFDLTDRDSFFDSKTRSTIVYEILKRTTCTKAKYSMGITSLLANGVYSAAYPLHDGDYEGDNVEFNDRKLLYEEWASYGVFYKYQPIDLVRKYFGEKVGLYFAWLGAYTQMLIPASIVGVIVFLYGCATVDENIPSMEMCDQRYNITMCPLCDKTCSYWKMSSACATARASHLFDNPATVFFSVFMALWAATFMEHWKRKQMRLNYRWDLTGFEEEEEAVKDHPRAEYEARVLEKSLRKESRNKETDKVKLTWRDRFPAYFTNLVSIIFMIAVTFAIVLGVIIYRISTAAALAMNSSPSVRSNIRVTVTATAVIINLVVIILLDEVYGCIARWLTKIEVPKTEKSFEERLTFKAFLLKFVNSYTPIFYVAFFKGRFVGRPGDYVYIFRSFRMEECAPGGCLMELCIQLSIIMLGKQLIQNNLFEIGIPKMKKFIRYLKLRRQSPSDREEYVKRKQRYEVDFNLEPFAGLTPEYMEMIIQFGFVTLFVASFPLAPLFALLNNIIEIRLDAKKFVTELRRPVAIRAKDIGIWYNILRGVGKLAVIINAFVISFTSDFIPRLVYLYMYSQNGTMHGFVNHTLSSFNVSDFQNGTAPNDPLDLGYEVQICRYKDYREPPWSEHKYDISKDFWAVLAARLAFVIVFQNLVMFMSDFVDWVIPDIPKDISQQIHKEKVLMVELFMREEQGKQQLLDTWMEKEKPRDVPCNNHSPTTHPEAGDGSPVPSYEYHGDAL
cardiac RTF act: cardiac RTF calcium sensitivity activators, primary screen, biochemical, IANBD-TnC fluorescence, EC20 calcium | IANBD-labeled TnC RTF fluorescence at EC20 calcium; 0% EC20 calcium, 100% full calcium | activation, % at 7.2 µM | 340,000 tested, 0.24% active | AID 493008, 2010;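 active means activation above the mean over all tested compounds plus 3 SD, cut at about 30% in these data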;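 further: rise in fluorescence read as greater calcium sensitivity of cardiac thin filaments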
CRFR2-BP antag: antagonists of CRF-BP/CRF-R2 complex, primary screen, cell-based, HEK293, calcium dye fluorescence, uHTS; CRF-induced calcium fluorescence; inhibition, % at 11.8 µM; 350,000 tested, 0.59% active;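 active means inhibition of the ligand-induced calcium signal above about 50% at the single tested concentration, limit read from the data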
CRFBP-R2 agonist: agonists of CRF-BP/CRF-R2 complex, primary screen, cell-based, HEK293, calcium dye fluorescence, uHTS; CRF-binding protein / CRF receptor 2 complex (human); calcium dye fluorescence (FLIPR); percent of saturating CRF peptide response; activation, % at 13.2 µM; 350,000 tested, 0.46% active; AID 588473, 2011;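 active means activation of at least 50%, plus an integration ratio under a set limit after plate pattern correction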;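 further: plate controls were neutral control wells without compound for no effect and CRF at EC100 for full effect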
Cardiac RTF inh: cardiac RTF calcium sensitivity inhibitors, primary screen, biochemical, IANBD-TnC fluorescence, EC70 calcium. Troponin I, cardiac muscle (Homo sapiens) + Troponin T, cardiac muscle (Homo sapiens) + …. inhibition, % at 7.15 µM. IANBD-labeled cardiac RTF, Ca2+ fluorescence. 340,000 tested, 0.12% active;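 active means inhibition above the mean inhibition of all tested compounds plus 3 SD, cut at about 17% in these data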;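 further: assay run at fixed EC70 calcium of 1.6 mM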
ANO1 block: TMEM16A chloride channel inhibitors, primary screen, cell-based, HTS. 310,000 tested, 1.2% active. normalized B-score (activity score, 25-100; higher = stronger inhibition) at 10 µM. Anoctamin-1 (Mus musculus), Q8BHY3. HEK293 TMEM16A/YFP iodide influx fluorescence, ionomycin;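 active means ratio plate-corrected score three or more library SD toward inhibition, starting fluorescence score within five deviations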;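 further: score derived from kinetic fluorescence span divided by baseline fluorescence per well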
* hit, by the source's call; i = inactive; / = no result given.

SMILES	ANO1 activ	cardiac RTF act	CRFR2-BP antag	CRFBP-R2 agonist	Cardiac RTF inh	ANO1 block
Cc1ccc(-c2cccc(-c3cc(=O)oc4ccc(C(C)(C)C)cc34)c2)cc1	i	0	-8	8	-3	/
CCN(CC)c1nc(C=Cc2ccc(N(C)C)cc2)c2nccnc2n1	/	/	-211	215*	/	/
Cc1ccc(Cl)cc1NC(=O)c1cc(S(=O)(=O)N2CCOCC2)cn1C	i	0	12	-1	-3	i
Cc1ccc(-n2nnnc2C(Cl)(Cl)c2nnnn2-c2ccc(C)cc2)cc1	i	-4	-99	72*	-4	i
CC(C)(C)c1ccc(SCCc2cccnc2)cc1	i	8	71*	0	0	i
C#CCOCCOCCOCCNc1nc(N2CCN(C(=O)Cn3cc(CC(C)O)nn3)CC2)nc(N2CCN(C(=O)[C@H](CCCCN)n3cc(CCCC)nn3)CC2)n1 (stereo partly drawn)	i	3	5	-2	-13	/
Clc1cc(Cl)cc(Nc2ncn[nH]2)c1	i	1	2	-2	4	i
COc1ccc(/C(N)=N/OC(=O)CC2CCCCC2)cc1	i	-4	-25	-1	-11	i
CC(=O)c1ccc(S(=O)(=O)Nc2ccc(C(=O)NCC(c3cccs3)N3CCOCC3)cc2)cc1 (stereo not drawn)	i	1	5	1	-28	i
CC(=O)Oc1cccc(C(=O)Nc2ccccc2C(=O)N2CCCC2)c1	i	-2	-6	0	1	i
Cn1ccnc1SCC(=O)Nc1cc(F)ccc1F	i	1	5	1	-5	i
CC(=O)OCC(=O)[C@H]1CC[C@H]2[C@@H]3CCC4=CC(=O)CC[C@]4(C)[C@H]3CC[C@]12C	-5.8*	0	-10	1	-8	i
CC(C)NC(=O)c1cnc(N2CCN(c3ccccn3)CC2)c2ccccc12	i	-7	-12	0	5	i
C/C(=N\NC(=S)NC(C)C)c1ccccc1OC(F)F	-39*	-7	8	-4	-20	i
CN(Cc1ccccc1)C(=O)c1[nH]cnc1C(=O)NCc1ccccc1	-8.1*	16	-9	-4	-11	/
CS(=O)(=O)Nc1ccc(C(=O)Nc2ccc3c(c2)OCO3)cc1	-10*	4	-27	-2	-5	i
CCOc1ccc(C(C(=O)NC2CCCC2)N(C(=O)c2snc(C(N)=O)c2N)c2cccc(O)c2)cc1 (stereo not drawn)	i	2	2	4	-6	i
Oc1cccc2c(NC(=S)Nc3ccc(SC(F)F)cc3)cccc12	i	-2	0	7	-8	100*
Cc1ccc(/C=C/C(=O)OC(C)C(=O)NC2CCCCC2C)o1 (stereo not drawn)	i	-3	-15	-1	-22	i
O=C(CSc1ncn[nH]1)Nc1cc(S(=O)(=O)N2CCCC2)ccc1Cl	i	1	50*	1	-2	i
c1ccc(CC2CCN(c3nnnn3-c3ccccc3)CC2)cc1	i	-5	12	-1	-2	100*
Cc1ccc(S(=O)(=O)N2CCCN(c3nc4cc(C)ccc4cc3C#N)CC2)cc1	-14*	4	-43	11	-1	i
Cn1c(N)c(C(=O)COc2ccc(C#N)cc2)c(=O)n(C)c1=O	-9.1*	-4	6	-1	-5	i
CCCNC(=O)C1CCN(S(=O)(=O)c2c(C)noc2/C=C\c2ccc(OC)cc2)CC1	i	1	9	-5	-1	i
N#Cc1c(Cl)nc2c(c1C#N)CCCC2	i	5	107*	-2	-2	i
